Assay results: PubChem BioAssay (NCI)
Several values for one entry are separate records, joined by “and”; a condition that tells them apart may be missing. Equal values may be shown once. This is part of a sample that, as a whole, favours compounds with a hit. Of some 83,000 tested, about 20% had one in any assay.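 In brief: 96-well plates, 48 h treatment, single concentration, percent growth endpoint.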 Values without a mark were called inactive. Activity calls are given as the source filed them. How the source made its calls: active means growth percent below 10; inactive means the rest.

Tested on: MDA-MB-468 breast
Test: NCI-60 one-dose screen, 48 h (100 = growth as untreated, 0 = no growth, -100 = all killed)
Conditions: 10 µM unless noted

O=C1[C@@H]2Cc3c([nH]c4ccccc34)[C@H](c3c(Cl)cccc3Cl)N2C(=O)CN1C1CCN(Cc2c(F)cccc2F)CC1
growth: 102%

OCC(O)C(O)C(O)C(O)/C=N/O (configuration not stated)
growth: 99.5%

CC1(C)C(=O)/C(=C\c2cccnc2)C[C@]2(C)[C@H]3CC=C4[C@@H]5C[C@@](C)(C(=O)O)CC[C@]5(C)CC[C@@]4(C)[C@]3(C)CC[C@@H]12
growth: 95.8%

O=C1Nc2ccccc2C12Nc1cc(Cl)ccc1S2 (configuration not stated)
growth: 105%

Clc1ccccc1C(c1ccccc1)(c1ccccc1)n1ccnc1
growth: 2.94% (active)

C=CC(=O)Nc1cccc(-c2nc(SC)nc(NCCN3CCOCC3)c2C#N)c1
growth: 97.8%

CCN1C(=O)N(CC)C2Nn3c(s/c(=C4\C(=O)N(CC(C)C)c5ccccc54)c3=O)=NC21 (configuration not stated)
growth: 15.8%

NS(=O)(=O)c1ccc(CCN2C(=O)C=CC2=O)cc1
growth: 103%

Cn1c2ccc(Br)cc2c2c3c(c4c5ccccc5[nH]c4c21)C(=O)N(O)C3=O
growth: -52.5% (active)

O=C1Nc2ccccc2/C1=C\c1c(-c2ccc(F)cc2)nc2ccccn12
growth: 40.8%

Nc1c(C(=O)Nc2cccc([N+](=O)[O-])c2)sc2nc3c(cc12)C(O)CCC3 (configuration not stated)
growth: 53.5%

CN1CCC[C@@H]1CCO[C@](C)(c1ccccc1)c1ccc(Cl)cc1
growth: -10.5% (active)

COc1cc(OC)c(C(=O)/C=C/c2cccc(C(F)(F)F)c2)c(OC)c1
growth: -9.39% (active)

CC(=O)C1=C(O)C=C2Oc3c(C(=O)/C=C/c4cc(C(F)(F)F)cc(C(F)(F)F)c4)c(O)c(C)c(O)c3[C@]2(C)C1=O
growth: -69.3% (active)

COc1cc(-c2c(C#N)c(-c3cccs3)nc3c2c(-c2ccccc2)nn3-c2ccccc2)ccc1O
growth: 95.4%

CCOC(=O)c1c(C)nc2c(c1N)C(=O)C(=O)N2Cc1ccc(C(F)(F)F)cc1
growth: 77.8%

Cc1ccc(/C=C2/C(=O)N(C)c3ccc(S(=O)(=O)Nc4ccc(C(C)(C)C)cc4)cc32)s1
growth: 63.1%

c1ccc(Sc2ccccc2)cc1
growth: 102%

CNC(=O)c1cc(Oc2ccc3c(c2)sc2nc(-c4ccc(OC)cc4)cn23)ccn1
growth: 16.8%

Nc1ccccc1-c1cc2c(c3c1[nH]c1ccccc13)CCCCC2
growth: 98.2%

O=C(Oc1ccccc1Cl)c1ccc(Cl)cc1Cl
growth: 103%

CCOC(=O)c1sc2nc(-c3cccc(OC)c3)nc(N3CCOCC3)c2c1C
growth: 81.2%

O=C(CC(C(=O)c1ccccc1)N1CCN(Cc2ccccc2)CC1)c1ccccc1 (configuration not stated)
growth: 70.1%

CC(=O)Nc1ccc(-c2ccc3c(c2)NC(=O)/C3=C\c2ccc[nH]2)cc1
growth: -7.08% (active)

COc1cccc(/C=C/C(=O)c2sc(Nc3ccc(O)cc3)nc2C)c1
growth: 97.2%

CCOC(=O)c1c2c(n3cccc(F)c13)C(=O)c1ncccc1C2=O
growth: 39.6%

CC(C)NC(=O)OCc1c(COC(=O)NC(C)C)c(-c2ccc(Cl)cc2)n2c1CCC2
growth: -8.97% (active)

CC(=O)Nc1nc2c(s1)C1=CC[C@H]3[C@@H]4CC[C@H](C(C)=O)[C@@]4(C)CC[C@@H]3[C@@]1(C)CC2
growth: 69.7%

Cc1ncc(C(=O)Nc2ccc(CN3CCN(C)CC3)c(C(F)(F)F)c2)cc1C#Cc1cnc(N)c2ccncc12
growth: -36.7% (active)

O=C(COc1ccc(/C=C2\Cc3ccc(Cl)cc3C2=O)cc1)Nc1nccs1
growth: 98.8%

COc1ccc2c(c1)c(-c1nc(-c3c[nH]c4ncccc34)cs1)cn2CCN
growth: 1.91% (active)

COc1cc(/C=C/c2ccccc2)cc(OC)c1
growth: 103%

N=c1c2cc(-c3ccccc3)oc2ncn1/N=C/c1ccccc1
growth: 53.7%

COc1cccc(NC(=O)c2sc3nc(C)c(C(=O)c4ccccc4)cc3c2N)c1
growth: 62.1%

COc1ccc(-c2nn(-c3cccc(Cl)c3)cc2-c2nc(N)[nH]c(=O)c2C#N)cc1
growth: 73.9%

NCCCN(CCCN)CCCNCc1c2ccccc2c(CNCCCN(CCCN)CCCN)c2ccccc12
growth: 83.4%

CC(C)N=c1cc2n(-c3ccc(Cl)cc3)c3ccccc3nc-2cc1Nc1ccc(Cl)cc1
growth: -45.1% (active) and -53.3% (active) and -42.4% (active)
